Measurements as given in article PMC12431657, “Discovery and mechanistic insights of dibenzoylmethane as a broad spectrum inhibitor of coronavirus” (PLOS Pathogens, 2025).
Where a name gives a salt, the structure may show the parent alone. Read-outs that look alike come from different tables or passages of the source. The whole screen tested about 3,300 compounds, of which about 95 (3%) showed an effect of 50% or more. The entries come from a sample that favours strong results as a whole. Peptide text beside a SMILES is read from it.

Tested on: HCoV-229E
Design: species or system Huh-7; HTS, protection from HCoV-229E induced cell death, luminescent cell viability (CellCounting-Lite 2.0), inhibition rate
Details: 24 h post infection, 1 h compound pre-incubation, 10 µM, inhibitor

COc1cc(O[C@@H]2O[C@H](CO[C@@H]3O[C@H](CO)[C@@H](O)[C@H](O)[C@H]3O)[C@@H](O)[C@H](O)[C@H]2O)c2c(O)c3c(=O)cc(C)oc3cc2c1 [Rubrofusarin gentiobioside]
229E Inhibition rate: 20.7%

COc1cccc(CCC(=O)O)c1 [3-(3-Methoxyphenyl)propionic acid]
229E Inhibition rate: 21.4%

O=CC[C@H](O)[C@H](O)CO [Thyminose]
229E Inhibition rate: 3.9%

C=C[C@H]1[C@H](O[C@@H]2O[C@H](CO)[C@@H](O)[C@H](O)[C@H]2O)OC=C(C(=O)OC)[C@H]1CC(=O)O [Secoxyloganin]
229E Inhibition rate: 44.3%

CC(C)CCC[C@@H](C)[C@H]1CC[C@H]2[C@@H]3CC=C4C[C@@H](O)CC[C@]4(C)[C@H]3CC[C@]12C [Cholesterol]
229E Inhibition rate: 13.1%

C[C@H](CCCC(C)(C)O)[C@H]1CC[C@H]2[C@@H]3CC=C4C[C@@H](O)CC[C@]4(C)[C@H]3CC[C@]12C [25-Hydroxycholesterol]
229E Inhibition rate: 3.1%

CC(C)CCC[C@](C)(O)[C@H]1CC[C@H]2[C@@H]3CC=C4C[C@@H](O)CC[C@]4(C)[C@H]3CC[C@@]21C [20(S)-Hydroxycholesterol]
229E Inhibition rate: 57%

Nc1ncnc(N[C@@H]2O[C@H](CO)[C@@H](O)[C@H]2O)c1[N+](=O)[O-] [Clitocine]
229E Inhibition rate: 17.5%

CC(C)=CCc1c(O[C@@H]2O[C@H](CO)[C@@H](O)[C@H](O)[C@H]2O)cc(O)c2c(=O)c(O[C@@H]3O[C@@H](C)[C@H](O)[C@@H](O)[C@H]3O)c(-c3ccc(O)cc3)oc12 [Epimedoside A]
229E Inhibition rate: 15.1%

COc1cc2c(cc1OC)[C@@H](Cc1ccc(O)c(Oc3cc4c(cc3OC)CCN(C)[C@@H]4Cc3ccc(O)cc3)c1)N(C)CC2 [Liensinine (Diperchlorate)]
229E Inhibition rate (229E Inhibition rate, 24 h): 57.2%

COc1cc2c(cc1OC)[C@@H](Cc1ccc(O)c(Oc3cc4c(cc3OC)CCN(C)[C@@H]4Cc3ccc(O)cc3)c1)N(C)CC2 [Liensinine]
229E Inhibition rate (229E Inhibition rate, 24 h): 44.3%

COc1cc2c(cc1OC)[C@@H](Cc1ccc(O)c(Oc3cc4c(cc3OC)CCN(C)[C@@H]4Cc3ccc(O)cc3)c1)N(C)CC2 [Liensinine (perchlorate)]
229E Inhibition rate (229E Inhibition rate, 24 h): 8.8%

CC[C@]1(O)C[C@@H]2CN(CCc3c([nH]c4ccccc34)[C@@](C(=O)OC)(c3cc4c(cc3OC)N(C)[C@H]3[C@@](O)(C(=O)OC)[C@H](OC(C)=O)[C@]5(CC)C=CCN6CC[C@]43[C@@H]65)C2)C1 [Vinblastine (sulfate)]
229E Inhibition rate: 30.6%

CC[C@H]1C[C@@H]2CN3CCc4c([nH]c5ccccc45)[C@](C(=O)OC)(C2)[C@H]13 [Coronaridine]
229E Inhibition rate: 41.8%

CCC1=C[C@@H]2CN3CCc4c([nH]c5ccccc45)[C@@](C(=O)OC)(C2)[C@@H]13 [Catharanthine]
229E Inhibition rate: 54.2%

C=C(C)[C@@H]1CC=C(CO)CC1 [(S)-(−)-Perillyl alcohol]
229E Inhibition rate: 9.9%

C[C@H]1CC[C@@H]2[C@@H](C)[C@H]3[C@H](C[C@H]4[C@@H]5CC=C6C[C@@H](O)CC[C@]6(C)[C@H]5CC[C@]34C)N2C1 [Solanidine]
229E Inhibition rate: 24.2%

C=C[C@H]1CN2CC[C@H]1C[C@@H]2[C@@H](O)c1ccnc2ccc(OC)cc12 [Quinidine hydrochloride monohydrate]
229E Inhibition rate (229E Inhibition rate, 24 h): 48.6%

C=C[C@H]1CN2CC[C@H]1C[C@H]2[C@H](O)c1ccnc2ccccc12 [Cinchonidine]
229E Inhibition rate: 13.4%

C=C[C@H]1CN2CC[C@H]1C[C@@H]2[C@@H](O)c1ccnc2ccccc12 [Cinchonine]
229E Inhibition rate: 53.6%

CC1(C)CCC[C@](C)([C@H]2CC[C@]3(C)[C@@H]2[C@H](O)C[C@@H]2[C@@]4(C)CC[C@H](O)C(C)(C)[C@@H]4[C@@H](O)C[C@]23C)O1 [Panaxatriol]
229E Inhibition rate: 15.9%

CC(C)=CCCC(C)CCO (stereo not shown) [Citronellol]
229E Inhibition rate: 12.8%

CC1(C)CC[C@]2(C(=O)O[C@@H]3O[C@H](CO)[C@@H](O)[C@H](O)[C@H]3O)CC[C@]3(C)C(=CC[C@@H]4[C@@]5(C)CC[C@H](O[C@@H]6O[C@H](C(=O)O)[C@@H](O)[C@H](O[C@@H]7OC[C@@H](O)[C@H](O)[C@H]7O)[C@H]6O)C(C)(C)[C@@H]5CC[C@]43C)[C@@H]2C1 [Momordin IIc]
229E Inhibition rate: 29.6%

CC(=O)[C@H]1CC[C@H]2[C@@H]3CC=C4C[C@@H](OS(=O)(=O)O)CC[C@]4(C)[C@H]3CC[C@]12C [Pregnenolone monosulfate (sodium)]
229E Inhibition rate: 55.9%

CC(C)CCC[C@@H](C)[C@H]1CC[C@H]2[C@@H]3CC=C4C[C@@H](OS(=O)(=O)O)CC[C@]4(C)[C@H]3CC[C@]12C [Cholesteryl sulfate (sodium)]
229E Inhibition rate: 7.6%

CC(=O)[C@H]1CC[C@H]2[C@@H]3CC=C4C[C@@H](O)CC[C@]4(C)[C@H]3CC[C@]12C [Pregnenolone]
229E Inhibition rate: 40.7%

CC1(C)C(=O)[C@]2(C)CC[C@H]1C2 [(-)-Fenchone]
229E Inhibition rate: 23.7%

C=C1C[C@@]23CC[C@H]4[C@@](C)(CCC[C@@]4(C)C(=O)O[C@@H]4O[C@H](CO)[C@@H](O)[C@H](O[C@@H]5O[C@H](CO)[C@@H](O)[C@H](O)[C@H]5O)[C@H]4O[C@@H]4O[C@H](CO)[C@@H](O)[C@H](O)[C@H]4O)[C@@H]2CC[C@]1(O[C@@H]1O[C@H](CO)[C@@H](O)[C@H](O[C@@H]2O[C@H](CO)[C@@H](O)[C@H](O)[C@H]2O)[C@H]1O[C@@H]1O[C@H](CO)[C@@H](O)[C@H](O)[C@H]1O)C3 [Rebaudioside M]
229E Inhibition rate: 19.5%

OC[C@H]1O[C@@](CO)(OC[C@@]2(O[C@H]3O[C@H](CO)[C@@H](O)[C@H](O)[C@H]3O)O[C@H](CO)[C@@H](O)[C@@H]2O)[C@@H](O)[C@@H]1O [1-Kestose]
229E Inhibition rate: 18.6%

CC[C@H](C)[C@@H]1NC(=O)[C@@H]2CCCN2C(=O)[C@@H]2CCCN2C(=O)[C@@H]2CCCN2C(=O)[C@H](CC(C)C)NC(=O)CNC(=O)CNC(=O)[C@H](Cc2ccccc2)NC1=O [Heterophyllin B] (cyclo(FGGLPPPI))
229E Inhibition rate: 12.9%

O=C(OCc1ccccc1)c1ccccc1O [Benzyl salicylate]
229E Inhibition rate: 24.5%

O=C(OCc1ccccc1)c1ccccc1 [Benzyl benzoate]
229E Inhibition rate: 12.5%

CC(=O)OCc1ccccc1 [Benzyl acetate]
229E Inhibition rate: 50.3%

C[C@H]1O[C@@H](Oc2ccc(COC(=O)CC(O)(CC(=O)OCc3ccc(O[C@@H]4O[C@H](CO)[C@@H](O)[C@H](O)[C@H]4O)cc3)C(=O)Oc3ccc(O[C@H]4O[C@H](CO)[C@@H](O)[C@H](O)[C@H]4O)cc3)cc2)[C@H](O)[C@@H](O)[C@@H]1O (stereo partly shown) [Parishin]
229E Inhibition rate: 9.7%

O=C1CC(C(=O)O)c2c1oc(=O)c1cc(O)c(O)c(O)c21 (stereo not shown) [Brevifolincarboxylic acid]
229E Inhibition rate: 6.4%

C[C@H]1[C@H](C)CC[C@]2(C)CC[C@]3(C)C(=CC[C@@H]4[C@@]5(C)CC[C@@H](O)[C@](C)(C(=O)O)[C@@H]5CC[C@]43C)[C@H]12 [β-Boswellic acid]
229E Inhibition rate: 22.5%

CCCCCCCCCCCCCCCCCC(=O)OC [Methyl stearate]
229E Inhibition rate: 17.9%

CCCCCCCCCCCCCCCCCCCCCCCC(=O)OC [Methyl tetracosanoate]
229E Inhibition rate: 11.5%

CCCCCCCCCCC(=O)OC [Methyl undecanoate]
229E Inhibition rate: 56.2%

C=C1C[C@@]23CC[C@H]4[C@@](C)(CCC[C@@]4(C)C(=O)O)[C@@H]2CC[C@]1(O[C@@H]1O[C@H](CO)[C@@H](O)[C@H](O[C@@H]2O[C@H](CO)[C@@H](O)[C@H](O)[C@H]2O)[C@H]1O[C@@H]1O[C@H](CO)[C@@H](O)[C@H](O)[C@H]1O)C3 [Rebaudioside B]
229E Inhibition rate: 36.9%

COc1cc(/C=C/C=O)ccc1O [Coniferaldehyde]
229E Inhibition rate: 38.5%

Nc1ncnc2c1ncn2[C@H]1C[C@H](O)[C@@H](CO)O1 [2'-Deoxyadenosine monohydrate]
229E Inhibition rate (229E Inhibition rate, 24 h): 8.6%

Nc1ncnc2c1ncn2[C@@H]1C[C@H](CO)[C@@H](O)[C@H]1O [Aristeromycin]
229E Inhibition rate: 57.5%

Nc1ncnc2c1ncn2[C@@H]1O[C@H](CO)C[C@H]1O [Cordycepin]
229E Inhibition rate: 15.3%

O=C(/C=C/c1ccccc1)c1ccccc1 [trans-Chalcone]
229E Inhibition rate (229E Inhibition rate, 24 h): 5.4%

O=C1C[C@@](O)(C(=O)O)[C@@H](C(=O)O)O1 [(-)-Hydroxycitric acid lactone]
229E Inhibition rate: 7.8%

O=C(O)CCCC(O)C(=O)O (stereo not shown) [2-Hydroxyadipic acid]
229E Inhibition rate: 14.9%

C[S@@+]([O-])CCCCN=C=S [(R)-sulforaphane]
229E Inhibition rate: 54%

C=C1C(=O)[C@@]23[C@@H]4OC5O[C@@]2(O)[C@@H](O)[C@@H]2C(C)(C)CC[C@@H](O)[C@]52[C@@H]3CC[C@@H]14 [ponicidin]
229E Inhibition rate: 95.6%

C=C1C(=O)[C@]23[C@H](O)[C@H]1CC[C@H]2[C@@]12CO[C@]3(O)[C@@H](O)[C@@H]1C(C)(C)CC[C@@H]2O [Oridonin]
229E Inhibition rate: 0%

C=C1C(=O)[C@@]23[C@H](O)C[C@@H]4C(C)(C)CC[C@H](O)[C@@]4(CO)[C@@H]2CC[C@@H]1[C@H]3O [Kamebakaurin]
229E Inhibition rate: 0%

COc1c2ccoc2c(O)c2oc(=O)ccc12 [8-Hydroxybergapten]
229E Inhibition rate: 7.9%
